# Assay results: PubChem BioAssay
# Calls of active or inactive are those of the source.
# Key:
# [1] = tested on: PRMT1 (protein arginine N-methyltransferase 1); assay: PRMT1 binders on small-molecule microarrays, primary screen, biochemical, small-molecule microarray, 635 nm fluorescence (AID 1088); details: small-molecule microarray binding, higher = more signal;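 also: binding of Prmt1 protein to compounds spotted on small-molecule microarray slides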
# [2] = yeast growth modulation, basal conditions, primary screen, YJM789 clinical isolate, OD600, 24 h (AID 1089);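 also: growth of clinical yeast isolate S. cerevisiae YJM 789 seeded 1000 cells per well; test concentration not given here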; details: S. cerevisiae YJM789 growth, higher = more signal, called active from +8 up or from −8 down
# [3] = fission yeast growth modulation, primary screen, strain 972, OD600, 24 h, no modulator (AID 1090);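 also: basal condition with compound alone and no growth modifier present; test concentration not given here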; details: S. pombe 972 growth, higher = more signal, called active from +8 up or from −8 down
# [4] = S. cerevisiae growth modulation with rapamycin, primary screen, strain BY4716, OD600, 96 h (AID 1091); details: higher = more signal, called active from +8 up or from −8 down; also: test concentration not given here
# [5] = molecular target: Torsin-1A-interacting protein 2 (Homo sapiens) (UniProt Q8NFQ8); assay: LULL1 binders on small-molecule microarray, primary screen, cell lysate, human LULL1 lysate, 635/667 nm fluorescence (AID 1092); details: hLULL1 lysate binding, 635 nm fluorescence, higher = more signal;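 also: probe is lysate of COS7 cells overexpressing human LULL1; score merges per-feature 667 nm fluorescence with signal-to-noise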
# Sequence of Torsin-1A-interacting protein 2 (Homo sapiens) (Q8NFQ8 whole entry, looked up): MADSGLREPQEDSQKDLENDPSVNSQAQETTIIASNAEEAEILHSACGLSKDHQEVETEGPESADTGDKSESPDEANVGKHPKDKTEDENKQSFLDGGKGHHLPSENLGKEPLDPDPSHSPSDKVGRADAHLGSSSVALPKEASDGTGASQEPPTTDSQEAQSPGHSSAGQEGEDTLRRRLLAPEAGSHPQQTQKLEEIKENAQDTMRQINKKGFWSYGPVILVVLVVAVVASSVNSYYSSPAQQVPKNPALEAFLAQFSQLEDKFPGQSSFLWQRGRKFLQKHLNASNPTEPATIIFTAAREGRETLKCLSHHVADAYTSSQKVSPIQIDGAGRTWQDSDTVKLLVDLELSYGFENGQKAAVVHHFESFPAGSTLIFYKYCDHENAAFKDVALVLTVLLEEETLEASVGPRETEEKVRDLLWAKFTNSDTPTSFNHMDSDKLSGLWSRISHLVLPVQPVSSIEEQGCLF
# [6] = E. coli growth modulation, two-sided OD650, primary screen, E. coli filamentation project, strain DRC41, 24 h (AID 1093); details: OD650, 24 h, higher = more signal, called active from +8 up or from −8 down;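 also: MC1000 strain lacking acrAB efflux and sulA so SOS filamentation is blocked; test concentration not given here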
# [7] = small-molecule microarray binders of probe aLefty2, primary screen, biochemical, biotinylated probe, 635/667 nm fluorescence (AID 1094); details: higher = more signal;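 also: score merges spot fluorescence near 667 nm with spot signal-to-noise ratio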
# [8] = tested on: Noggin (protein binding on small-molecule microarray); assay: Noggin binders on small-molecule microarray, primary screen, biochemical, 635/667 nm fluorescence (AID 1095); details: 635 nm fluorescence, higher = more signal;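 also: score merges 667 nm feature fluorescence with signal to noise over triplicate slides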
# [9] = molecular target: Neurogenic locus notch homolog protein 3 (Homo sapiens) (UniProt Q9UM47); assay: NOTCH3 binders on small-molecule microarray, primary screen, biochemical, 635/667 nm fluorescence (AID 1096); details: NOTCH3 binding, 635 nm fluorescence, higher = more signal
# Sequence of Neurogenic locus notch homolog protein 3 (Homo sapiens) (Q9UM47 whole entry, looked up): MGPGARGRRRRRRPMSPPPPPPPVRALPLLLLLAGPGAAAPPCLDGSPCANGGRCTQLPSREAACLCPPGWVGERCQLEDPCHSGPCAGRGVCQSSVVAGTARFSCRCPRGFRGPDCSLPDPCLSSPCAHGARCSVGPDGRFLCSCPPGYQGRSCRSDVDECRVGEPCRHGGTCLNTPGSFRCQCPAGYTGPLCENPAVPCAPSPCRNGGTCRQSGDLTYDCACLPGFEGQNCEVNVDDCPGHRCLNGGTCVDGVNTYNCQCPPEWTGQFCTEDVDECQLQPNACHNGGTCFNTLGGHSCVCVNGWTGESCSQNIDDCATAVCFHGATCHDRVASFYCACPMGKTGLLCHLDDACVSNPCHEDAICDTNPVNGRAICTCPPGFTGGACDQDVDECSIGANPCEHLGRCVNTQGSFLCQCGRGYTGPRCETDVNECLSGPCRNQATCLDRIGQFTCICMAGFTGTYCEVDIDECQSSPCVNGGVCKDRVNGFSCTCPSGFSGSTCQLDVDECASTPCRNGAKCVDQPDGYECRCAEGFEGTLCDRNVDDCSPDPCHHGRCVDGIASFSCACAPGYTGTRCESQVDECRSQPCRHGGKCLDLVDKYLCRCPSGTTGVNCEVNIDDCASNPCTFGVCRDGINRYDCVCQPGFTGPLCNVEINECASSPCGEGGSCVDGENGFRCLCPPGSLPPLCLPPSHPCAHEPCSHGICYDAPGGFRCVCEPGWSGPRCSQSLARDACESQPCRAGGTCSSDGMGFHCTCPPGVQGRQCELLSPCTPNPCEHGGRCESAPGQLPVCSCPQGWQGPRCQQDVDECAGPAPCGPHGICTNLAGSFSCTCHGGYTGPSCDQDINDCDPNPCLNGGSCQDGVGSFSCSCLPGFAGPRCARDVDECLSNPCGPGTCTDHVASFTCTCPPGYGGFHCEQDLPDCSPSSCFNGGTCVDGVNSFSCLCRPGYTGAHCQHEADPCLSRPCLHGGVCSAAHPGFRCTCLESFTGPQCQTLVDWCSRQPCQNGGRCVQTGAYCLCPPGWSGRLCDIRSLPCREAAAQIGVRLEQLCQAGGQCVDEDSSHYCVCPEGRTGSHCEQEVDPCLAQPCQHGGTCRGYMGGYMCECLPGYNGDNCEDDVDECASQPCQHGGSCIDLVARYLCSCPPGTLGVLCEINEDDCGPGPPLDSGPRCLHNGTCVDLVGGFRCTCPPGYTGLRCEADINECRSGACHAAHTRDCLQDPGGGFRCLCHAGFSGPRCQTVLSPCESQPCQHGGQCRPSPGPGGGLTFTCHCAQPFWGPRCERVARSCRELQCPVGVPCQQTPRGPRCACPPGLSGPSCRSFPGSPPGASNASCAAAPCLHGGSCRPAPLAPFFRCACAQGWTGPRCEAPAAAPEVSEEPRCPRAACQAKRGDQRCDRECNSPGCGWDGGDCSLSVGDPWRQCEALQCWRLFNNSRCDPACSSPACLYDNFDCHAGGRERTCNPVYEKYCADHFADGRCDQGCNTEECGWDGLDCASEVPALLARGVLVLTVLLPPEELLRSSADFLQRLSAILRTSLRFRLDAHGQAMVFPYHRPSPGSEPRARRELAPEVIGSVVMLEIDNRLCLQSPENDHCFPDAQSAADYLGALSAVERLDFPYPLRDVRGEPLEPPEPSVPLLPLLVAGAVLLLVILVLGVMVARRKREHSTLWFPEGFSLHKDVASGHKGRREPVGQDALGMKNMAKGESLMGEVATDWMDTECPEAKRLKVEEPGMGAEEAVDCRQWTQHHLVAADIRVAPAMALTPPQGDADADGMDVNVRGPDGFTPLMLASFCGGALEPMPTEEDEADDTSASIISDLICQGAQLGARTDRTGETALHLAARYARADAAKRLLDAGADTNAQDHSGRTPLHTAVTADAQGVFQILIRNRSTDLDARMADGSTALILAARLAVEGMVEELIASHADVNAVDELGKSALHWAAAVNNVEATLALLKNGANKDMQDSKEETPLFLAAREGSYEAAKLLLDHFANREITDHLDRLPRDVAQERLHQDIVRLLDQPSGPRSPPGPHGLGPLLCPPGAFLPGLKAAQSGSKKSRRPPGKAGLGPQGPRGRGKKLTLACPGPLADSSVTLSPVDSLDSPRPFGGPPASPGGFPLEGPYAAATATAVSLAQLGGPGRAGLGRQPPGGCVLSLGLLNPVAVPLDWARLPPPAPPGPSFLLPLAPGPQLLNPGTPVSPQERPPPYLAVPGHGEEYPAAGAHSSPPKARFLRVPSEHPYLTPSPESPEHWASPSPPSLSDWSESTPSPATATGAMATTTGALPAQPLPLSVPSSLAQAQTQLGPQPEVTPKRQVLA
# [10] = small-molecule microarray binders of probe aEGFR, primary screen, biochemical, biotinylated probe, 635/667 nm fluorescence (AID 1097); details: higher = more signal;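 also: probe is a biotinylated anti-EGFR antibody binding compounds printed on slides; score combines fluorescence near 667 nm and signal to noise of each spot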
# [11] = tested on: Plasmodium falciparum Sir2 (PF13_0152, Sir2A); assay: pfSir2 binders on small-molecule microarrays, primary screen, biochemical, small-molecule microarray, 635 nm fluorescence (AID 1098); details: small-molecule microarray binding, fluorescence 635 nm; higher = more signal;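 also: score merges spot fluorescence intensity with its signal-to-noise ratio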
# [12] = small-molecule microarray binders of probe aDKK1, primary screen, biochemical, biotinylated probe, 635/667 nm fluorescence (AID 1099); details: higher = more signal;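 also: score merges 667nm spot fluorescence with signal to noise across triplicate slides; reference of the scale not given here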
# [13] = small-molecule microarray binders of probe aCHRDL2, primary screen, biochemical, biotinylated probe, 635/667 nm fluorescence (AID 1100); details: higher = more signal
# [14] = splicing luciferase reporter signal modulators, primary screen, spliceosome inhibition project, cell-based, HEK293, splice +/- reporter (AID 1101); details: luminescence, 24 h, higher = more signal, called active from +8 up or from −8 down;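 also: HEK293 cells carrying a splicing-competent luciferase reporter gene; test concentration not given here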
# [15] = molecular target: Fibroblast growth factor 10 (Homo sapiens) (UniProt O15520); assay: FGF10 binders on small-molecule microarrays, primary screen, biochemical, small-molecule microarray, 635 nm fluorescence (AID 1102); details: FGF10 binding, fluorescence 635 nm, higher = more signal
# Sequence of Fibroblast growth factor 10 (Homo sapiens) (O15520 whole entry, looked up): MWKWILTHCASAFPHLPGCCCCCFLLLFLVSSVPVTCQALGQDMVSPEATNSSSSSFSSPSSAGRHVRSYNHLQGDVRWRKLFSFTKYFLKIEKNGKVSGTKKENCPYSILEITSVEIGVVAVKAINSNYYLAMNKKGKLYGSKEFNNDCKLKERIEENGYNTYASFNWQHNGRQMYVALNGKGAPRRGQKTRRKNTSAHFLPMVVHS
# [16] = tested on: glycogen synthase kinase-3 (GSK3A per assay name; protocol says GSK3B); assay: GSK3 binders on small-molecule microarrays, primary screen, biochemical, small-molecule microarray, 635 nm fluorescence, GSK3A (AID 1103); details: small-molecule microarray binding, fluorescence 635 nm; higher = more signal; also: the record names both GSK3A and GSK3B
# [17] = molecular target: Epidermal growth factor receptor (Homo sapiens) (UniProt P00533); assay: EGFR binders on small-molecule microarrays, primary screen, biochemical, small-molecule microarray, 635 nm fluorescence (AID 1104); details: EGFR binding, higher = more signal;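 also: score merges 667 nm emission intensity with spot signal to noise over triplicate slides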
# Sequence of Epidermal growth factor receptor (Homo sapiens) (P00533 whole entry, looked up): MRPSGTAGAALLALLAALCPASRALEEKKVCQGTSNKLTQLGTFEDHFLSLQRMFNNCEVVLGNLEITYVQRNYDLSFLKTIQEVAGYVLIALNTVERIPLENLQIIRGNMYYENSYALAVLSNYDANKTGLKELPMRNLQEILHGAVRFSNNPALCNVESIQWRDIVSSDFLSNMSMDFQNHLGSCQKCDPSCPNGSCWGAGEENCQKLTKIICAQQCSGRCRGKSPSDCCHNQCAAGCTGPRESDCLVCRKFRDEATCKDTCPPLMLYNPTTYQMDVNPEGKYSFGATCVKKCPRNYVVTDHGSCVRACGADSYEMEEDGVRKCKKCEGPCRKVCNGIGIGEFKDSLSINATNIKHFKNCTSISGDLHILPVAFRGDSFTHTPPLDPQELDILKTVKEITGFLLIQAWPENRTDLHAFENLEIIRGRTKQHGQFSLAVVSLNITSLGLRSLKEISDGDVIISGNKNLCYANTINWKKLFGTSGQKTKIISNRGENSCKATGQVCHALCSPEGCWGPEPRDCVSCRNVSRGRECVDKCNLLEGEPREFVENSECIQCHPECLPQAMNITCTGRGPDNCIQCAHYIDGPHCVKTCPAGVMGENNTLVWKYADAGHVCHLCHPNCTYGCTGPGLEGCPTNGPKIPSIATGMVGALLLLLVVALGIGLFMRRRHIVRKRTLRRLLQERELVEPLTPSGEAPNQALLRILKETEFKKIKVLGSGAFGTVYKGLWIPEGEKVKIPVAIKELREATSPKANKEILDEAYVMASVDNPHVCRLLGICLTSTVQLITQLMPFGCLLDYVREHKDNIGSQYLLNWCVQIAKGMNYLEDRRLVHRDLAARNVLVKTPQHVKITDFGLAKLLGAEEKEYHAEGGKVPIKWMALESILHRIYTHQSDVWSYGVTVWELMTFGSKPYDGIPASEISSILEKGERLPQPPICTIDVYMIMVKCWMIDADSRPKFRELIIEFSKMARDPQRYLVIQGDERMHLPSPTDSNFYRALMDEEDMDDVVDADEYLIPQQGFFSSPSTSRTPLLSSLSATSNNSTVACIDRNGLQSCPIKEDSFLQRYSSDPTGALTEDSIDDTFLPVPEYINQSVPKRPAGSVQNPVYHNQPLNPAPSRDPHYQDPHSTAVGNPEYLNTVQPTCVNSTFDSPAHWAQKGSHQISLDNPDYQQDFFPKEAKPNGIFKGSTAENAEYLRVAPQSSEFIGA
# [18] = molecular target: Follistatin-related protein 3 (Homo sapiens) (UniProt O95633); assay: FSTL3 binders on small-molecule microarrays, primary screen, biochemical, small-molecule microarray, 635 nm fluorescence (AID 1105); details: FSTL3 binding, higher = more signal;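 also: score merges emission near 667 nm and signal to noise per printed spot across three slides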
# Sequence of Follistatin-related protein 3 (Homo sapiens) (O95633 whole entry, looked up): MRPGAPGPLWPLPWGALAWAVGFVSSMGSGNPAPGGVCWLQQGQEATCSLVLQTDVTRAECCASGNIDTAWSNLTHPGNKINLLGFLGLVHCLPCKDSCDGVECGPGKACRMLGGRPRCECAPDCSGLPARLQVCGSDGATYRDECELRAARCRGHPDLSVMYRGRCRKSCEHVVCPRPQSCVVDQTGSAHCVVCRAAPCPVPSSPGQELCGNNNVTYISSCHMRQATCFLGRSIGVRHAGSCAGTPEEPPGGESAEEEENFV
# [19] = molecular target: Dickkopf-related protein 1 (Homo sapiens) (UniProt O94907); assay: DKK1 binders on small-molecule microarrays, primary screen, biochemical, small-molecule microarray, 635 nm fluorescence scan (AID 1106); details: DKK1 binding, higher = more signal;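 also: score merges emission near 667 nm with signal to noise over three replicate slides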
# Sequence of Dickkopf-related protein 1 (Homo sapiens) (O94907 whole entry, looked up): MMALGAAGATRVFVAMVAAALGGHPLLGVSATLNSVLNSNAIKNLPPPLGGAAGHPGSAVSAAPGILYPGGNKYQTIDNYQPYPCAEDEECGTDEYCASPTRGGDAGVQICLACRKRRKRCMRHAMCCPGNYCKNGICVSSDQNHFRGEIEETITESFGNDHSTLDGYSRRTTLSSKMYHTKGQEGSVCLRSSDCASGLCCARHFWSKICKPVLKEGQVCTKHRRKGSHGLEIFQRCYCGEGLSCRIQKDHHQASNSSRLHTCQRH
# [20] = tested on: Inhibin beta A chain (activin A); assay: INHBA (activin A) binders on microarrays, primary screen, biochemical, small-molecule microarray, 635 nm fluorescence scan (AID 1107); details: small-molecule microarray binding, higher = more signal;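 also: mouse activin A protein probed at 4.33 µg/mL on printed slides; score merges bound-protein fluorescence near 667 nm with spot signal-to-noise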
Compound,composite z-score [1],z-score [2],z-score [3],z-score [4],composite z-score [5],z-score [6],composite z-score [7],composite z-score [8],composite z-score [9],composite z-score [10],composite z-score [11],composite z-score [12],composite z-score [13],z-score [14],composite z-score [15],composite z-score [16],composite z-score [17],composite z-score [18],composite z-score [19],composite z-score [20]
COC(=O)[C@@H]1CC[C@H](C)[C@@H](c2ccc(C)cc2)N1C(=O)c1ccc(C=NO[C@H](C)c2cn([C@@H]3COC[C@H]3O)nn2)cc1,1.12,0.524 (inactive),-0.0358 (inactive),0.726 (inactive),2.06,1.67 (inactive),-0.138,0.258,1.09,0.212,0.266,-0.132,-0.369,0.0134 (inactive),0.718,0.891,0.67,0.66,0.831,-1.14
C[C@@H](c1ccccc1)N1C(=O)[C@H]2[C@H]3[C@H](O)[C@H](O)CC(=NOCc4ccccc4)[C@H]3CC[C@H]2C1=O,1.3,0.435 (inactive),0.107 (inactive),0.0942 (inactive),2.38,-0.0659 (inactive),-0.0942,0.374,0.354,-0.0424,0.8,-0.197,-0.442,-0.0874 (inactive),0.601,0.535,0.45,0.44,0.312,-0.27
CCOC(=O)NN=C1C[C@@H](O)[C@@H](O)[C@@H]2[C@@H]3C(=O)N(Cc4ccc5c(c4)OCO5)C(=O)[C@@H]3CC[C@H]12,0.667,-0.126 (inactive),0.119 (inactive),-0.6 (inactive),2.31,0.203 (inactive),-0.289,0.303,-0.578,-0.0978,0.263,-0.238,-0.233,0.346 (inactive),0.0798,-0.566,-0.0894,-0.199,-0.108,0.0787
COC(=O)CC=C[C@@H](C)[C@@H](C=NO[C@@H](C)c1cc(-c2c(C)cc(C)cc2C)no1)NS(=O)(=O)c1ccc(C)cc1,-0.84,-0.0649 (inactive),0.679 (inactive),0.905 (inactive),-0.227,-0.881 (inactive),0.0221,-2.2,-2.03,-0.224,-0.775,0.437,0.969,-1.4 (inactive),-1.93,-1.46,-1.16,-1.83,-2.26,0.178
C#CCCCON=C1C[C@@H](O)[C@@H](O)[C@@H]2[C@@H]3C(=O)N(CCC(=O)OCC)C(=O)[C@@H]3CC[C@H]12,1.48,-1.64 (inactive),-1.32 (inactive),-0.947 (inactive),1.28,0.299 (inactive),-0.104,0.4,1.1,-0.0419,1,0.286,-0.491,-1.79 (inactive),0.628,0.814,0.542,1.16,0.389,-0.422
CON=C1[C@H]2CCn3c(=O)n(-c4ccccc4)c(=O)n3[C@H]2[C@H](O)[C@@H]2O[C@H]12,0.887,-1.57 (inactive),-1.81 (inactive),2.3 (inactive),0.456,-0.114 (inactive),-0.205,1.02,0.646,-0.177,0.555,-0.198,-0.67,-0.871 (inactive),0.556,0.81,0.599,0.488,0.332,0.141
COC(=O)[C@H]1O[C@@H](c2c(OC)c(OC)c(C)c(OC)c2OC)[C@H](C)[C@@H](O)[C@H]1C,1.03,0.234 (inactive),0.346 (inactive),-0.438 (inactive),0.964,0.196 (inactive),-0.0131,0.585,1.1,0.0821,0.209,0.138,0.112,-0.187 (inactive),0.798,0.824,0.0132,0.89,0.743,-0.311
CO[C@@H]1C=CCC(=O)N2CCC[C@H]2C(=O)OC[C@@H](C)C(=O)OC[C@H]1C,0.865,-0.0313 (inactive),-1.32 (inactive),-0.918 (inactive),-0.334,0.872 (inactive),-0.143,1.56,-0.0741,-0.0444,1.1,-0.21,-0.822,-0.497 (inactive),0.441,0.484,0.521,1.44,1.43,0.163
CC(CCN1CCCCc2nc(C)c(C)cc21)=NO[C@H](C)c1cn([C@H](CO)Cc2ccccc2)nn1,1.1,-0.585 (inactive),0.446 (inactive),-0.382 (inactive),0.592,-0.425 (inactive),0.0345,0.196,0.108,-0.026,0.79,-0.0963,-0.65,0.339 (inactive),0.383,-0.393,0.773,1.25,0.885,1.15
